Source: PubChem BioAssay
In the library only some 4.7% were active in any assay of this set; here they are far more common.
tim23-1 inh: growth inhibitors of tim23-1 mutant yeast, primary screen, luminescence, uHTS. 330,000 compounds, 1.3% hits. inhibition, % at 20 µM. S. cerevisiae tim23-1 growth, BacTiter-Glo luminescence, 24 h. AID 463212, 2010;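 active = growth inhibition of the mutant yeast at or above 50%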;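 also: temperature-sensitive mutant grown at 25 °C; plate controls were DMSO-treated mutant yeast for no effect and medium wells lacking yeast for full effect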
TIM10 inh: growth inhibitors of isogenic TIM10 control yeast, primary screen, counter-screen for tim10-1 yeast inhibitor project, luminescence, uHTS; 330,000 compounds, 1.4% hits; inhibition, % at 10 µM; S. cerevisiae TIM10 strain growth, BacTiter-Glo luminescence, 24 h;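 active = inhibition of 40% or more at the single tested concentration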;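 also: wild-type TIM10 isogenic control strain grown at permissive 25 °C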
PfHsp90 set2: growth inhibition of PfHsp90-expressing yeast, primary screen, antimalarial PfHsp90 inhibitor project, S. cerevisiae, BacTiter-Glo luminescence, single point, set 2; 310,000 compounds, 0.32% hits; inhibition, % at 9.4 µM; AID 504621, 2011; BacTiter-Glo ATP, 48 h; yeast lacking PDR1 and PDR3 efflux regulators;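 active = every replicate shows inhibition above about 80%, whatever the replicate mean, limit read from the data; inconclusive = mean inhibition reaches the set limit but some replicate falls short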;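 also: 0% = DMSO neutral controls and 100% = 20 µM radicicol positive controls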
tim10-1 inh: growth inhibitors of tim10-1 mutant yeast, primary screen, luminescence, uHTS | S. cerevisiae tim10-1 ts strain growth, BacTiter-Glo, 24 h | inhibition, % at 20 µM | 330,000 compounds, 2.2% hits;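 active = inhibition of at least 40%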;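 also: mutant grown at 25 °C; 0% = DMSO wells with yeast and 100% = wells holding no yeast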
Calb FLC: C. albicans growth inhibition with fluconazole, primary screen, CaCi-2 strain, Alamar Blue fluorescence | C. albicans CaCi-2 (fluconazole-resistant clinical isolate) + fluconazole, 48 h | growth inhibition, % (no concentration beside the values) | 300,000 compounds, 0.57% hits | AID 1979, 2009;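 active = growth inhibition above about 58% in most replicates, limit read from the data, passing the limit was not always enough; inconclusive = exactly half the replicates above a set limit; inactive = most replicates below a set limit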;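 also: all wells also contain fluconazole at 8 µg/ml as a sub-toxic cotreatment; 0% = median of DMSO wells and 100% = median of geldanamycin control wells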
SKKanGAS inh: S. pyogenes SKKanGAS growth inhibitors in kanamycin, primary screen, streptokinase expression inhibitor project, SKKanGAS strain, BacTiter-Glo luminescence. 6 h. 300,000 compounds, 1.3% hits. inhibition, % at 7.5 µM;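 active = mean replicate score, as percent of positive control median, at least 50; inconclusive = mean below 50 but one replicate at or above 50; inactive = mean and every replicate below 50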;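 also: strain carries kanamycin resistance gene driven by streptokinase promoter and grows in 40 µg/ml kanamycin; loss of luminescence reflects streptokinase promoter inhibition or plain growth inhibition; 0% = median of DMSO wells and 100% = positive control at its reference dose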
TIM10 conf: growth inhibitors of wild-type TIM10 yeast, confirmation, counter-screen for tim10-1 synthetic lethality project, single concentration, luminescence, S. cerevisiae; S. cerevisiae tim10 strain growth, BacTiter-Glo luminescence, 24 h; inhibition, % at 10 µM; shares compounds with TIM10 inh; AID 463215, 2010; 4,600 compounds, 63% hits;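 active = inhibition of yeast growth at or above a set limit in either of two replicates at 10 µM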;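 also: this counterscreen used the strain with wild-type TIM10; 0% = yeast with DMSO and 100% = medium wells lacking yeast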
Numbers without * were called inactive; ? = inconclusive; . = no result shown.

SMILES	tim23-1 inh	TIM10 inh	PfHsp90 set2	tim10-1 inh	Calb FLC	SKKanGAS inh	TIM10 conf
COc1ccc(-c2c(C)[nH]n3c(=O)c(Cc4ccccc4)c(C)nc23)cc1OC	11	-5	31	9	8	3	.
O=C(/C=C/c1cccc(F)c1)Nc1ccc(S(=O)(=O)N2CCOCC2)cc1	24	68*	-6	11	.	.	45*
O=S(=O)(Nc1cccc2ncccc12)c1cccs1	40	43*	-101	31	95*	87*	48*
Cc1cccc(NC(=S)N=Nc2c(O)[nH]c3ccccc23)c1	38	41*	-51	34	12	97*	37*
CN1c2ccccc2-c2nc3ccccc3n2C1c1ccccn1 (stereo not drawn)	-2	43*	4	24	-5	3	10
C#CCn1c(=NC(=O)CN2C(=O)CCC2=O)sc2cc(S(N)(=O)=O)ccc21	-3	3	-1	11	8	-4	.
Nc1ccc(S(=O)(=O)Nc2nc3ccccc3o2)cc1	-1	0	-8	2	14	5	.
Oc1c(Cl)cc(CN2CCCCC2)c2cccnc12	16	13	2	11	-8	24	.
Cc1cc(NC(=O)C(C)SCC(=O)OCc2ccc(Cl)cc2Cl)no1 (stereo not drawn)	37	14	-12	13	.	.	.
Cc1ccc(-n2cc(CN3CCC(O)(c4ccccn4)CC3)c(-c3ccc(F)cc3)n2)cc1	10	12	11	30	1	-3	.
O=C(Nc1ccc(NC(=O)c2ccccc2F)cc1)c1cccs1	47	45*	.	-18	.	.	26
COc1cc(/C=C(\C#N)C(=O)Nc2cccc3ncccc23)cc(OC)c1OC	47	42*	-9	39	10	4	-19
Cc1ccccc1NC1=NC(C)(C)N=C(N)N1	-5	3	0	3	-5	-1	.
CCOC(=O)N1CCC(N2C(=O)c3ccc(C(=O)Nc4cccc(OC)c4)cc3C2=O)CC1	5	1	7	-22	-9	2	.
COc1cc(C(=O)OCC(=O)N2CCNC2=O)cc(Cl)c1OC	11	-7	.	3	.	.	.
CCN(CC)S(=O)(=O)c1ccc(OC(C)C)c(NC(=O)C2=COCCO2)c1	29	1	.	21	-2	-7	.
O=C1NC(=O)C(=Cc2ccccc2[N+](=O)[O-])S1	.	.	-16	.	.	.	.
Cc1ccc(/C=N/Nc2nc(C)cc(C)n2)cc1	-18	74*	-10	-12	10	-11	9
Cc1ccccc1C(=O)Nc1scc(-c2ccc(Br)cc2)c1C(=O)O	47	53*	12	22	19	86*	42*
COc1cnc(-c2ccccn2)nc1Sc1c(Cl)cccc1Cl	19	50*	.	34	-2	-9	38*
Cc1cc(C)cc(NC(=O)C2(c3ccccc3)CC2(Cl)Cl)c1 (stereo not drawn)	38	41*	-31	37	1	19	40*
O=C(c1cc(COc2cccc(C(F)(F)F)c2)on1)N1CCC(Oc2cccnc2)CC1	39	43*	3	38	0	-8	43*
CCc1ccccc1NC(=S)N(Cc1ccco1)C(C)c1cccs1 (stereo not drawn)	32	81*	-3	21	-1	2	23
Cc1nc([N+](=O)[O-])c(Sc2nc3ccccc3n2C)n1Cc1ccccc1	37	40*	1	33	0	20	42*
O=C(CSCc1ccc(Cl)cc1)Nc1ccc(S(=O)(=O)N2CCOCC2)cc1	24	43*	12	13	-6	-24	-7
SMILES	tim23-1 inh	TIM10 inh	PfHsp90 set2	tim10-1 inh	Calb FLC	SKKanGAS inh	TIM10 conf
Cc1onc(-c2ccccc2)c1C(=O)Nc1cccc(S(=O)(=O)N2CCCCC2)c1	35	17	-15	24	.	.	.
COc1ccc(N2CCOCC2)c(NC(=O)c2ccc3c(c2)OCO3)c1	25	6	10	10	0	-4	.
CC1(C)Cc2c(cnn2-c2ccc(F)cc2)C(NC(=O)CCN2CCCCC2=O)C1 (stereo not drawn)	-2	2	8	-2	-12	-1	.
O=C(c1ccc(Oc2ccc(C(F)(F)F)cn2)cc1)N1CCN(c2ccccc2)CC1	33	25	-11	35	9	2	.
FC(F)(F)c1ccc(NC(=S)NCc2ccccc2)cc1	43	45*	0	36	-18	32	47*
CCOc1cc(CNCc2cccnc2)ccc1OCC(=O)NC(C)(C)C	-3	-4	8	-6	-10	-7	.
Cc1cc(C)n(-c2cccc(CN(C)Cc3nc(-c4cnccn4)no3)c2)n1	8	5	-2	22	-5	-3	.
c1ccc2[nH]c(NN=C3CCCCCC3)nc2c1	-3	2	-6	14	-12	21	.
O=C1CCc2cc(S(=O)(=O)Nc3ccccc3F)cc3c2N1CCC3	-3	4	-7	-11	21	27	.
C=CCn1c(-c2csc3c2CCC(C)C3)n[nH]c1=S (stereo not drawn)	27	43*	-10	30	-34	8	-3
Cc1ccc(C(=O)C(C(=O)/C=C/c2ccccc2)=C2SCCCS2)cc1	32	52*	19	37	9	-2	-16
N#CC1(NC(=O)CN2C(=O)c3ccc([N+](=O)[O-])cc3C2=O)CCCCC1	5	-3	.	-5	.	-13	.
CCOc1cc(/C=N/NC(=O)COc2ccccc2C)ccc1OC(=O)c1cccs1	32	41*	-20	23	10	9	26
Cc1cc(Br)c(OCc2ccc(C(=O)N/N=C3\CC4CC=CC34)cc2)c(Br)c1 (stereo not drawn)	45	42*	11	17	2	68*	44*
Cc1[nH]c2ccccc2c1C(O)c1ccncc1 (stereo not drawn)	7	-12	5	-11	-3	7	.
O=C(/C=C/c1cccs1)NC(=S)Nc1ccccc1	-11	30	.	29	-16	5	.
O=C(Nc1ccc(Oc2ccc3ccccc3c2)cc1)c1ccco1	34	43*	-14	26	11	24	36*
COC(=O)CSc1nc(-c2ccccc2)c2c(c1C#N)CCCC2	23	41*	-25	30	7	7	27
